Laboratory results: PubChem BioAssay (NCI)
About 79,000 compounds went through this panel and 15% of them were active in at least one assay; those are over-represented in the sample as a whole. Active and inactive are the calls of the source. Rule as the data show it: active = growth inhibition above about 70%; inactive = the rest.

Experiments:
[1] = NCI Yeast Anticancer Drug Screen. Data for the rad50 strain (AID 155);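 also: 0% = growth of vehicle-only cultures of the same strain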; details: S. cerevisiae rad50 strain growth inhibition, stronger effect = higher value; at 50.0 µM unless noted
How it was run: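 Yeast carrying a defined DNA repair defect were exposed to test compounds, and growth was compared with vehicle-treated controls to give percent inhibition.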

[2] = NCI Yeast Anticancer Drug Screen. Data for the mec2-1 strain (AID 157); details: S. cerevisiae mec2-1 strain, stronger effect = higher value; at 50.0 µM unless noted
How it was run: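 Compounds were applied to mec2-1 yeast cells. Their growth was then compared with that of vehicle-treated cultures to give growth inhibition.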

[3] = NCI Yeast Anticancer Drug Screen. Data for the sgs1 mgt1 strain (AID 161);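 also: 0% = growth of cultures given vehicle only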; details: S. cerevisiae sgs1 mgt1 strain, stronger effect = higher value; at 50.0 µM unless noted
How it was run: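 Growth of a repair-deficient yeast mutant was monitored after compound treatment and expressed as inhibition relative to vehicle-treated cultures.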

[4] = NCI Yeast Anticancer Drug Screen. Data for the cln2 rad14 strain (AID 165);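 also: 0% = growth equal to vehicle treated cultures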; details: S. cerevisiae cln2 rad14 strain, stronger effect = higher value; at 50.0 µM unless noted
How it was run: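 Strain: cln2 rad14 yeast, altered in cell cycle control and DNA damage repair. Read-out: growth inhibition vs vehicle.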

[5] = NCI Yeast Anticancer Drug Screen. Data for the bub3 strain (AID 167); details: S. cerevisiae bub3 mutant strain, stronger effect = higher value; at 50.0 µM unless noted
How it was run: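 Compounds were applied to a genetically altered yeast strain carrying a cell-cycle control defect. Growth inhibition was scored against vehicle-treated controls.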

[6] = NCI Yeast Anticancer Drug Screen. Data for the mlh1 rad18 strain (AID 175); details: S. cerevisiae mlh1 rad18 strain growth inhibition, stronger effect = higher value; at 50.0 µM unless noted
How it was run: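 A repair-deficient yeast strain is exposed to test compound, and growth is scored relative to vehicle-treated controls.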

Measured: growth inhibition

CCOC(=O)C1=C(C(=O)c2ccc(OC)cc2)C(c2ccc([N+](=O)[O-])cc2)C(C(=O)c2ccc(OC)cc2)=C(C(=O)OCC)N1
inactive: [1] 11.1% | [2] 5.8% | [3] 0.1% | [4] 14.1% | [5] 4.95% | [6] -3.25%

O=C1CN(CCc2ccccc2)CC(=O)N2C(c3ccccc3)CCCN12 (stereo unspecified)
inactive: [1] 62.7% | [2] 38.5% | [3] 65.2% | [4] 42.2% | [5] 52% | [6] 43.4%

CC(C)(C)OC(=O)C(=[N+]=[N-])C(=O)OC(C)(C)C
inactive: [1] 8.75% | [2] 1.5% | [3] 2.3% | [4] -28.5% | [5] -7.15% | [6] 17.7%

O=CC[C@]12CC(=O)OC(C=CC13OCCO3)C2
inactive: [1] 6.55% | [2] -9.4% | [3] -16.7% | [4] 17.6% | [5] 13.4% | [6] 9.05%

O=C1c2ccccc2C(=O)N1c1ccc(Cc2ccc(N3C(=O)c4ccccc4C3=O)cc2)cc1
inactive: [1] -11.7% | [2] 10.1% | [3] -2.6% | [4] 42.9% | [5] -0.2% | [6] 14.7%

Fc1ccc2c(c1)SC1Oc3ccccc3-c3c1c-2nn3-c1ccccc1 (stereo unspecified)
inactive: [1] -5.45% | [2] -7.45% | [3] -17.4% | [4] 8.8% | [5] -11.1% | [6] -2.6%

Cc1cc(C(=O)O)c(C(=O)O)c(Cl)n1
inactive: [1] -9.15% | [2] -5% | [3] 0.45% | [4] -12.9% | [5] -16.9% | [6] 4.8%

CCCCCCCCCC(OCC)OCC
inactive: [1] -25.1% | [2] -15.2% | [3] -11.6% | [4] -6.35% | [5] -31.4% | [6] -25.6%

COc1ccc(C(=[N+]=[N-])c2ccc(OC)cc2)cc1
inactive: [1] -4.65% | [2] -6.85% | [3] 7.35% | [4] -48.2% | [5] -10.1% | [6] 4.75%

CC(=O)Oc1cc(C)c(OC(C)=O)c2ccccc12
inactive: [1] -6.6% | [2] 17.7% | [3] 4.45% | [4] -1.3% | [5] 10.3% | [6] 4.1%

C=CCC(O)c1ccccc1OC (stereo unspecified)
inactive: [1] 9.75% | [2] 9.25% | [3] 20.8% | [4] 5.15% | [5] -5.9% | [6] 7.95%

CN(Cc1ccc2nc(N)nc(N)c2c1)c1ccc(C(=O)NC(CCC(=O)O)C(=O)O)cc1 (stereo unspecified)
active: [2] 88.8% | [3] 77.8%
inactive: [1] 65.3% | [4] 4.7% | [5] -24.5% | [6] 33.3%

COc1ccc(OCc2ccc(OC)c(OC)c2)cc1
inactive: [1] 7.2% | [2] -3.7% | [3] -11.2% | [4] -10.7% | [5] -8.15% | [6] -7.35%

COc1ccc(NC(=S)N/N=C(\C)c2ccccn2)cc1
active: [1] 81.5% | [2] 91.8% | [3] 94% | [5] 80.1% | [6] 84.8%
inactive: [4] 35.4%

CC1(C)C2(Cl)C(Cl)=C(Cl)C13C(Cl)(c1ccc([N+](=O)[O-])cc1C1(Cl)C(Cl)(Cl)C4(Cl)C(Cl)=C(Cl)C13C4(C)C)C2(Cl)Cl (stereo unspecified)
inactive: [1] 0.55% | [2] -10.1% | [3] -27.9% | [4] -7.6% | [5] -2.5% | [6] 13%

C(=N\N(c1ccccc1)c1ccccc1)/C(c1ccccc1)c1ccccc1
inactive: [1] 2.55% | [2] -3.2% | [3] 1.9% | [4] -3.95% | [5] 2.2% | [6] -4.35%

C/C(=N\NC(=O)Nc1ccc(N=Nc2ccccc2)cc1)c1ccncc1
inactive: [1] 17.4% | [2] 10.5% | [3] 19.1% | [4] 1.5% | [5] 14.3% | [6] 10.7%

CCOC(=O)C(=O)/C(=C/N1C(=O)CC(=O)NC1=S)C(=O)OCC
inactive: [1] -19.6% | [2] -47.2% | [3] -25% | [4] -13.9% | [5] -34.9% | [6] -10.6%

O=C1NC(N2CCOCC2)=N/C1=C\c1ccc(Cl)cc1
inactive: [1] 1.75% | [2] 3.6% | [3] 4.9% | [4] -6.25% | [5] -11.1% | [6] -29.9%

Cc1cccc(NC(=O)OC/C=C/c2ccccc2)c1
inactive: [1] 10.3% | [3] 53.5% | [4] 0.65% | [5] 31.4% | [6] 4.95%
active: [2] 70.5%

Nn1c(N=Nc2c(O)[nH]c3ccccc23)n[nH]c1=S
inactive: [1] 45.9% | [2] 5.5% | [3] 57% | [4] 15.9% | [5] 6.35% | [6] 23.9%

Cc1c2c(c(C)c3c1C(=O)c1cc4c(cc1C3=O)OCO4)OCO2
inactive: [1] -9.1% | [2] -4.35% | [3] -5.35% | [4] -4.7% | [5] -31.9% | [6] -15.4%

O=C(NCc1ccccc1)c1n[nH][nH]c1=O
inactive: [1] 3.05% | [2] 5.8% | [3] 12.2% | [4] -8.15% | [5] -3.3% | [6] 20.6%

CCCCCCCCCCCC[N+](C)(C)C(C)Cc1ccccc1 (stereo unspecified)
active: [1] 99.3% | [2] 99.5% | [3] 89.8% | [4] 99.4% | [5] 99.2% | [6] 99.3%

Cc1ccc(S(=O)(=O)NN=C2C3C=CC2CC3)cc1
inactive: [1] 11.8% | [2] -2.3% | [3] 2.55% | [4] 6.25% | [5] 2.7% | [6] 4.75%

CCN(CC)c1ccc(/C=C(\C)c2nc3ccc(C)cc3[nH]2)cc1
inactive: [1] -5.25% | [2] -10.7% | [3] 8.1% | [4] 1.8% | [5] -9.3% | [6] 3.45%

CCCCC(C(=O)CCC(=O)Nc1ccc(Cl)c(Cl)c1)C(=O)C(C)C (stereo unspecified)
inactive: [1] -7% | [2] -18.8% | [3] 19.1% | [4] -0.3% | [5] 8.4% | [6] -2.4%

O=C(OC(c1ccccc1)C(c1ccccc1)N1CCOCC1)c1ccc([N+](=O)[O-])cc1 (stereo unspecified)
inactive: [1] 54.8% | [2] 8.3% | [3] 55.4% | [4] -4.9% | [5] 17.1% | [6] 54.6%

C/C(CC1=CCCCC1)=N\NC(N)=O
inactive: [1] -18.4% | [2] -17.9% | [3] -20.9% | [4] -27.9% | [5] -4.65% | [6] -12.7%

CC(C)(C)NC(=O)CCCl
inactive: [1] 16.4% | [2] 14.4% | [3] 16.5% | [4] 5.6% | [5] 1.8% | [6] 41.8%

O=C(Nc1ccc(S(=O)(=O)Nc2nccs2)cc1)c1ccncc1
inactive: [1] -0.05% | [2] -11.3% | [3] 22.3% | [4] 19.1% | [5] 28.3% | [6] 12%

CN1N=C(c2ccncc2)OC1c1cccc(C(F)(F)F)c1 (stereo unspecified)
inactive: [1] -63.6% | [2] -65.9% | [3] -32.8% | [4] -3.6% | [5] 0.75% | [6] -21.3%

Cc1cc2nncn2c2ccccc12
inactive: [1] 9.15% | [2] -3.55% | [3] -2.9% | [4] -12.3% | [5] 1.2% | [6] 11.2%

O=c1oc(-c2ccc([N+](=O)[O-])cc2)nc2cc(Cl)ccc12
inactive: [1] 17.8% | [2] 9.15% | [3] 44.7% | [4] 8.85% | [5] 44.9% | [6] 18.6%

COc1cc(OC)c(-c2nc3ccccc3c(=O)o2)cc1OC
inactive: [1] 4.9% | [2] 1% | [3] -3.65% | [4] 0.9% | [5] -0.75% | [6] 7.75%

COc1cccc(C#CC(=O)O)c1
inactive: [1] -25.6% | [2] -20.9% | [3] -18.9% | [4] -5.35% | [5] -21.9% | [6] -11.6%

CCC1CC(C)=CCN1S(=O)(=O)c1ccc(C)cc1 (stereo unspecified)
inactive: [1] -12.6% | [2] -2.3% | [3] 4.4% | [4] 18.6% | [5] 12.2% | [6] 2.35%

CCCCNC(=S)Nn1c(-c2ccccc2)nc2ccccc2c1=O
inactive: [1] 18.6% | [2] -43% | [3] -20.8% | [4] -37.5% | [5] -31.9% | [6] 0.9%

CC(C)(CO)N=Cc1ccccc1O
inactive: [1] -0.25% | [2] -1.6% | [3] -14.2% | [4] -3.8% | [5] -13.3% | [6] 6.35%

CC(=O)O/N=C(\C(c1ccccc1)c1ccccc1)C1c2ccccc2-c2ccccc21
inactive: [5] 64.8%
active: [1] 91.3% | [2] 88.7% | [3] 96.9% | [4] 91.2% | [6] 96.2%

Cc1ccc(CC2CC(=O)NC2=O)cc1 (stereo unspecified)
inactive: [1] 13.6% | [2] -2.95% | [3] 22.1% | [4] 2.15% | [5] 10.5% | [6] -3.8%
